HTT cytoprotect = protects HTT-Q103 PC12 cells, measured by ATP. PC12 HTT-Q103 induced, cytoprotection, ATP luminescence, 40 h. Potency, µM (titrated, usually from 56.4 µM), for the others: cytoprotection (ATP increase), actives largely listed as activators. actives 0.14% (n = 230,000); further: % of control where 0% means no effect; nearly all actives have a fitted effect of over 45% in size
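Rat PC12, Q103 Htt exon1-GFP fusion, ecdysone promoter; tebufenozide inducer 100 nM final; compound titration; qHTS, 1500 cells/well; ATPlite luminescent read.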
L3MBTL1 inh = inhibitors of human L3MBTL1 | AlphaScreen L3MBTL1–H3K9me1 peptide binding | Potency, µM (highest dose often 57.1 µM), for the others: top-dose activity, negative = inhibition, hits mostly inhibitors | AID 485360 | actives 0.66% (n = 230,000) | Q9Y468; further: on the % scale 0 is the no-effect control and ±100 the full control effect; nearly all actives have a fitted effect of over 60% in size
Target sequence (Q9Y468 whole entry, looked up): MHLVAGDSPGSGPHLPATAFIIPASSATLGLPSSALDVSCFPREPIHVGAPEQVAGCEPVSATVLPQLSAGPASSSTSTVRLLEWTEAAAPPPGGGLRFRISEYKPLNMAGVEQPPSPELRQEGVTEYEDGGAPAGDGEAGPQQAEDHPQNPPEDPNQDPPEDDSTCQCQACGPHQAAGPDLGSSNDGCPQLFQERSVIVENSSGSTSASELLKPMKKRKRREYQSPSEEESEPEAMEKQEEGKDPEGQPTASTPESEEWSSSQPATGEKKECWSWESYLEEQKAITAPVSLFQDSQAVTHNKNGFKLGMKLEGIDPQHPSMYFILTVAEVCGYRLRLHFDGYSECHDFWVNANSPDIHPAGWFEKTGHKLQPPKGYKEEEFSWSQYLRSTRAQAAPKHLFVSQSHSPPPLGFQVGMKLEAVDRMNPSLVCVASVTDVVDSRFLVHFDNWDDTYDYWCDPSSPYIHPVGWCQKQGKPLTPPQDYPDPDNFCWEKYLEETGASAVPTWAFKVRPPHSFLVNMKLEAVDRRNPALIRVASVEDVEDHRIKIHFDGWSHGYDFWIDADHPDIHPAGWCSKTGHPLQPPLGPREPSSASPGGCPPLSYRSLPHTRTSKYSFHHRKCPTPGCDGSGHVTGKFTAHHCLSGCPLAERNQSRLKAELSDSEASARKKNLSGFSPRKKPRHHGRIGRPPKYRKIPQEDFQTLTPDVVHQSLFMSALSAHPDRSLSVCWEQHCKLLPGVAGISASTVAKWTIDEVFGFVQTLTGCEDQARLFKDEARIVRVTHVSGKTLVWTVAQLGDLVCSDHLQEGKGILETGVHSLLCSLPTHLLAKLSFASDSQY
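First, the protein-peptide complex forms for 30 min at room temperature (L3MBTL1 50 nM, biotinylated H3K9me1 peptide 75 nM). Next, compounds are pin-transferred and incubated 30 min. Finally, AlphaScreen beads are added and read after 30 min.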
HTT aggregate = reduces HttQ103-GFP aggregates in PC12 cells | PC12 HttQ103-GFP aggregates, Acumen cytometry, 40 h | Potency, µM (top dose mostly 46.1 µM), inactives show at the highest dose activity change, negative = inhibition, usual class: inhibitors | actives 1.1% (n = 220,000); further: on the % scale 0 is the no-effect control and ±100 the full control effect; nearly all actives have a fitted effect of over 60% in size
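Ecdysone-promoter PC12 model expressing HTT exon 1 Q103 fused to GFP, induced by tebufenozide at 100 nM final. Compounds titrated; aggregates sized 1–25 µm scored on a 488 nm laser cytometer.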
KDM4E inh = blocks human JMJD2E demethylase activity. B2RXH2. JMJD2E catalytic domain, FDH-coupled NADH fluorescence (FDH is formaldehyde dehydrogenase). Potency, µM (top dose mostly 57.1 µM), for inactives: at the top dose activity change, negative = inhibition, hits mostly inhibitors. actives 1.6% (n = 230,000). AID 2147; active means well fitted inhibition curve with a large enough effect, not every such curve was filed as active; inconclusive means small, poorly fitted or top-dose-only effect, or another doubt; inactive means no such curve, though single readings can be large or run the other way;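 further: 0% = wells with enzyme and -100% = buffer wells without enzyme; nearly all actives have a fitted effect of over 50% in size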
* = called active by the depositor; u = inconclusive; x = no result given; ! = not confirmed by another sample; [ ] = dose if it differs, or a comment. This is a sample that favours compounds with a hit; in the whole collection about 1.8% have one here. Unless noted, the call rests on the fitted dose curve; in most records, active means well fitted curve in the direction sought with a large enough effect; inconclusive means small, poorly fitted or top-dose-only effect, or another doubt; inactive means no such curve, though single readings can be large; an effect the other way counts as inactive or inconclusive. Potency means the concentration at half of the fitted maximal effect.

SMILES	HTT cytoprotect	L3MBTL1 inh	HTT aggregate	KDM4E inh
O=[N+]([O-])c1ccc(/C=N/Nc2nc(N3CCCCCC3)nc(N3CCCCCC3)n2)o1	-15%[10 µM]	-21%	7.1µM*	5%
CC(=O)Cc1nsc(NC(=O)c2ccc(-c3cc(Cl)ccc3Cl)o2)n1	-74%	-1%	4%	u
CN=c1scc(-c2ccc(F)cc2)n1/N=C/c1ccc(O)c(O)c1	-112%	x	-17%	28µM*
CC/C(C)=N/O	-51%	x	x	x
CCCc1nc(Cl)c(C#N)c2c1CCCC2	-16%[10 µM]	16%	0%	-1%
Cn1cc(CN(CCCN2CCOCC2)C(=S)Nc2cccc(Cl)c2)c2ccccc21	-51%[10 µM]	4%	u	-4%
CCOC(=O)/C(C)=N/NC(C)=O	24%	x	x	2%
O=c1cc(C(F)(F)F)[nH]c2c(C(F)(F)F)cccc12	x	0%	20µM*	u
COc1ccc2c(c1)O[C@@H](c1cccc(C(F)(F)F)c1)[C@H](OC(=O)NS(=O)(=O)c1ccc(F)cc1)C2=O	-14%	x	x	9%
C=CCn1cccc(/C=C/C(=O)c2ccc(C(C)(C)C)cc2)c1=S	x	28µM*	25µM*	-6%
Cc1cc(N(C)C)ccc1N=Nc1ccc2ncccc2c1	-2%[10 µM]	8.9µM*	-10%[9.22 µM]	-25%
O=[N+]([O-])c1ccc(C[n+]2cccc3ccccc32)cc1	8%[10 µM]	-5%	-1%	-15%
COc1ccc2cc3c(N)nn(C(=O)c4ccccc4Cl)c3nc2c1	0%[10 µM]	x	0.35µM*	4%
COc1ccccc1NC(=O)CSc1c2c(nc3ccccc13)CCC2	-5%[10 µM]	4%	35µM*	5%
O=C1CCC(=O)N1CCC(c1ccc(F)cc1)c1ccco1 (stereo not drawn)	-13%	-11%	-11%	-10%
N#Cc1c(NC(=O)CSc2nnc(-c3ccco3)n2-c2ccccc2)sc2c1CCC2	-3%	x	6%	3%
CCN(CC)c1ccc(N=Nc2nn(C)c(C)c2[N+](=O)[O-])cc1	-21%[10 µM]	u	23%	0%
Cc1cccc(CNc2ccnc(-c3ccoc3)n2)c1	6%	x	x	12%
O=[N+]([O-])c1c(NCCCO)cc(Sc2nc3ccccc3s2)c2nonc12	-132%	23%	6.3µM*	-2%
CN(C)c1ccc(N=Nc2ccccc2C(=O)OCC(=O)NC2CCCC2)cc1	-20%[10 µM]	u	6.3µM*	-6%
O=C(NCCO)Nc1ccc2nc(-c3ccco3)c(-c3ccco3)nc2c1	x	0.71µM*	x	11%
OC[C@@H]1NC[C@@H](O)[C@H]1O	7%[1.9 µM]	x	x	x
COc1ccc(-c2cc(=O)[nH]c(NCc3ccccc3)n2)cc1	-6%[0.074 µM]	7%[11.4 µM]	4µM*	u
Cc1cc(C)n2c(=S)[nH]nc2n1	-18%[10 µM]	-2%	2%	7.1µM*
O=CN/N=C/c1c(O)ccc2ccccc12	-31%[10 µM]	-13%	u	11µM*
SMILES	HTT cytoprotect	L3MBTL1 inh	HTT aggregate	KDM4E inh
C=CCOC(=O)C1=C(C)NC(SCC(=O)Nc2nccs2)=C(C#N)C1c1cccs1 (stereo not drawn)	-32%	-9%	13µM*	-19%
CCOC(=O)c1oc2ccccc2c1NC(=O)COc1cccc(OC)c1	-13%	12%	9%	5µM*
COc1ccc(NC(=O)c2ccc(Cl)nc2)cc1S(=O)(=O)N1CCOCC1	x	-5%	x	x
O=P(c1ccccc1)(c1ccccc1)c1nc(-c2ccccc2)oc1NCc1ccccc1	-14%	-9%	11µM*	u
Cc1cc(/C=C2/C(=N)N3C(=NC2=O)SN=C3S(C)(=O)=O)c(C)n1-c1ccc(F)cc1	-111%	x	4%	32µM*
CCCCCCCCCC(=O)NO	-26%	x	-10%	x
CCN1/C(=C/c2sc(-c3ccccc3C)c[n+]2C)Sc2ccccc21	-130%	x	2.2µM*	-21%
CCC(Oc1ccccc1)C(=O)Nc1nnc(C(F)(F)F)s1 (stereo not drawn)	0%[10 µM]	11%	25µM*	5%
CCOC(=O)c1c(/N=C/c2ccc(OC)cc2O)sc2c1CCN(C)C2	22%[10 µM]	25µM*	9%[9.22 µM]	u
COCCCNC(=S)N/N=C/c1ccccc1O	-11%[10 µM]	u	1%[9.22 µM]	28µM*
CC(CN(C)C)CN1c2ccccc2CCc2ccccc21 (stereo not drawn)	1µM*!	x	0%[9.22 µM]	-14%
CC(=O)c1ccc(NC(=S)Nc2cccc3cnccc23)cc1	-63%[10 µM]	x	-9%[9.22 µM]	18µM*
O=C(CCl)NCc1cc(-c2ccc(Cl)cc2)no1	-198%	39%	35µM*	-1%
O=C1N[C@H](Cc2ccccc2)C(=O)N1Cc1cccc2ccccc12	-1%	x	x	3%
CN[C@]1(C)[C@@H]2CC[C@@H](C2)C1(C)C	-1%[1.9 µM]	x	x	x
COC(=O)CC#N	8%	8%	x	x
COc1cc(OC)c(C2CC(=O)N3CN(c4ccccc4C)CSC3=C2C#N)cc1OC (stereo not drawn)	3%[10 µM]	-16%	24%	22µM*
CCN(CC)S(=O)(=O)c1cc(NC(=O)Cn2ncc(Cl)c(Cl)c2=O)ccc1C	-11%[10 µM]	18µM*	9%[9.22 µM]	-6%
Clc1ccc2c(NCc3ccccn3)ncnc2c1	2%	x	-40%	u
COc1ccc(N2C(=O)CC3(CCCC3)CC2=O)cc1	3.2µM*	2%	15%	8%
Cc1ccc(Nc2nc3ccccc3s2)c(C)c1	x	5%	-27%	-6%
CCOC(=O)C1CCN(c2c(NCc3ccc(C(=O)O)cc3)c(=O)c2=O)CC1	-5%	x	x	x
NC(C(=O)O)C(O)c1ccc(O)c(O)c1 (stereo not drawn)	-81%	x	-14%	x
CCSc1ncc(/C=N/Nc2ccccc2)n1C	26%[10 µM]	-1%	-21%	2%
COc1ccc(Cc2c3cc(OC)c(OC)cc3cc[n+]2C)cc1OC	-18%[10 µM]	x	-24%[9.22 µM]	u
SMILES	HTT cytoprotect	L3MBTL1 inh	HTT aggregate	KDM4E inh
O=C(O)c1ccccc1C(=O)Nc1ccc(Br)c(C(F)(F)F)c1	4%[10 µM]	-4%	8%[9.22 µM]	0%
CC(C)=CCc1c(O)cc2oc3c(CC=C(C)C)c(O)c(O)c(CC=C(C)C)c3c(=O)c2c1O	8%[10 µM]	x	16%[9.22 µM]	28µM*
Cc1ccc2c(c1)C(=O)N(CCCCO)C2=O	-5%[10 µM]	18%	12%	-10%
COCCn1c(C)cc(C2=NNC(=Nc3ccccc3)SC2)c1C	-20%	7%	6%	-26%
O=C(Nc1ccc(Cl)c(Cl)c1)Nc1nnc(CSc2ccccc2)s1	26%[10 µM]	-12%	2.8µM*	1%
Cc1ccc(S(=O)(=O)Nc2csc(C)c2C(=O)O)cc1	24%[10 µM]	7.9µM*	33%[9.22 µM]	-4%
Cn1cccc1/C=C1\SC(=S)N(NC(=O)c2ccccc2O)C1=O	-17%[10 µM]	-17%	4%[9.22 µM]	-8%
O=C(Oc1c(CN2CCOCC2)cc(Cl)c2cccnc12)c1cccs1	-97%[10 µM]	-85%	1.3µM*	25µM*

Assay outcomes from PubChem.
